Screening results from PubChem BioAssay.
Hits are enriched below; roughly 3.4% of the tested compounds scored in any of these assays.
MITF primary: MITF inhibitors, primary screen, biochemical, AlphaScreen, human | Microphthalmia-associated transcription factor (Homo sapiens), O75030 | AlphaScreen MITF homodimerization, bead proximity signal | inhibition, % at 2.6 µM | 0.91% of 650,000 active | AID 1259374, 2018; in the data active = inhibition above about 50%;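 note: 0% = vehicle wells with protein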
TEAD-YAP block: TEAD-YAP interaction inhibition, primary screen, TEAD-YAP interaction inhibitor project, luminescence, HEK-TIYL cells | 1.4% of 640,000 active | inhibition, % at 9.12 µM | AID 1259422, 2018 | TEAD-Gal4/YAP UAS-luciferase luminescence; in the data active = inhibition above about 32%;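 note: 0% = median of test compound wells and 100% = reference inhibitor wells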
GPR151 activ: activators of human GPR151, primary screen, cell-based, PathHunter beta-arrestin, luminescence. G-protein coupled receptor 151 (Homo sapiens), Q8TDV0. PathHunter beta-arrestin GPR151 cells. activation, % at 11.2 µM. 1% of 650,000 active. AID 1508602, 2020; in the data active = activation above about 4.9%;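 note: 0% = median of compound wells and 100% = cells with positive control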
Target sequence (Q8TDV0 whole entry, looked up): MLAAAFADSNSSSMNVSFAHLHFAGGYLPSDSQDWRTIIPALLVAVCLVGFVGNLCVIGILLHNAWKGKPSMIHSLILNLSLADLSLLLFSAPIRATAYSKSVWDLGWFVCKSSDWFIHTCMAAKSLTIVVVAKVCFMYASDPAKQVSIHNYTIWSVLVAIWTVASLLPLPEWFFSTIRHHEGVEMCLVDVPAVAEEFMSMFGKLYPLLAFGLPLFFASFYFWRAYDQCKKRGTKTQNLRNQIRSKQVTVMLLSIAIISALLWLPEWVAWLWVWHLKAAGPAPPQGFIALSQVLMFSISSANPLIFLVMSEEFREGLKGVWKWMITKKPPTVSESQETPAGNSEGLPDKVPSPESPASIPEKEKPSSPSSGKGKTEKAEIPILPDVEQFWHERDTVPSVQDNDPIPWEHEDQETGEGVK
FBW7 activator: FBW7 E3 ligase activators, primary screen, biochemical, AlphaScreen, human. AlphaScreen FBW7–phospho-cyclin E peptide binding, activator screen. normalized activity (activation), % at 26.1 µM. AID 1259310, 2017. 0.13% of 650,000 active. F-box/WD repeat-containing protein 7 (Homo sapiens), Q969H0; in the data active = normalized activity above about 1.9%;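 note: purified mutant Fbw7 with reduced substrate affinity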
GPR151 conf act: GPR151 activators, triplicate retest, confirmation, cell-based, PathHunter beta-arrestin, luminescence; shares compounds with GPR151 activ; GPR151 PathHunter beta-arrestin cells, 90 min; % of EA-reagent control over plate median; activation, % at 11.2 µM; 6,700 tested, under 10 active;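 active = mean percent activation across replicates above the confirmation screen cutoff of 4.91%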
GPR119 ag: GPR119 activators in beta-arrestin cells, counter-screen for GPR151 activator project, cell-based, PathHunter beta-arrestin, luminescence, triplicate. shares compounds with GPR151 activ. 90 min; 0 = compound-well median, 100 = enzyme-acceptor control. activation, % at 11.2 µM. 0.3% of 6,700 active;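 active = mean percent activation in the counterscreen above 29.09%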;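 note: counterscreen on off-target GPR119 to flag nonselective hits from the GPR151 activator screen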
Numbers without * were called inactive; / = not tested or not shown; ! = not active in a repeat.

SMILES	MITF primary	TEAD-YAP block	GPR151 activ	FBW7 activator	GPR151 conf act	GPR119 ag
COc1cc(CNc2ccc3ncc(-c4cccc(O)c4)n3n2)cc(OC)c1OC	25	-21	1	1	/	/
Cc1ccccc1OCC(=O)N(C(C)C)C(C)C	5	13	8.9*	0	0	7
O=C(O)C1CCCN(c2ncnc3scc(-c4ccccc4)c23)C1 (centres undefined)	4	-5	18*	0	-1	-4
Cc1c(CN2CCOCC2)c(O)n(CCO)c(=O)c1C#N	8	-3	1	0	/	/
CCOc1ccc2c(-c3cc4cc(Br)ccc4oc3=O)cc(=O)oc2c1	-3	-3	7.9*	0	0	-12
COc1cccc(Cc2nc3c(OC)cc(-c4cn[nH]c4)cc3c(=O)[nH]2)c1	-1	30	1	0	/	/
COC(=O)c1ccc(/C=C2\NC(=S)N(c3ccc(OC)cc3)C2=O)cc1	5	12	6.7*	0	0	2
COc1cc(C(=O)OCC2CC(c3ccccc3)=NO2)cc(OC)c1OC (centres undefined)	3	3	5.4*	0	-1	-10
O=C(Nc1c(F)cccc1F)c1ccccc1Cl	13	-22	-1	0	/	/
CCn1c(SCC(=O)Nc2nc(C)cs2)nc2c(c1=O)SCC2	-4	11	6.3*	0	0	1
COc1ccc(OC)c(CNCc2ccc3c(c2)OCO3)c1	37	-9	-1	0	/	/
O=C(O)CCCc1c[nH]c2ccccc12	7	-6	5.0*!	0	0	3
Cn1cc(CN[C@H]2C[C@H]3C(=O)N[C@@H](Cc4ccccc4)C(=O)N3C2)c(-c2ccccc2)n1	-19	-16	9.8*	0	0	4
CC(C)C(c1nnnn1Cc1ccccc1)N1CCN(C2CCCC2)CC1 (centres undefined)	3	4	9.0*	0	-1	-3
COCCn1c(SCC(=O)NC2CCCC2)nnc1-c1ccncc1	0	-3	0	0	/	/
CN(c1ccc(Br)cc1)S(=O)(=O)c1ccc2[nH]cc(C(=O)N3CCC4(CC3)OCCO4)c(=O)c2c1	1	6	2	0	/	/
CCOC(=O)CSCC(=O)N1N=C(c2cccs2)CC1c1cccc(OC)c1OC (centres undefined)	3	5	6.6*	0	0	8
O=C(NCc1ccccc1)/C(=N\O)c1ccccc1	5	-10	6.2*	0	-1	-5
CCCCNC(=O)NS(=O)(=O)c1ccc(C)cc1	15	0	6.1*!	0	0	2
CCOc1ccccc1C(=O)Nc1ccc(S(=O)(=O)NC(C)CC)cc1 (centres undefined)	6	6	13*	0	0	1
c1ccc(CNc2nc(NCc3cccnc3)nc3c2ncn3-c2ccsc2)cc1	11	32	-3	0	/	/
O=C1c2ccccc2C(=O)N1OS(=O)(=O)c1ccc(Cl)cc1	14	2	17*	1	0	4
COc1cc(/C=C2\SC(=Nc3ccccc3)NC2=O)ccc1OCc1ccc(Cl)cc1Cl	2	-7	-1	0	/	/
Cc1nn(Cc2ccccc2Cl)c(Cl)c1/C=C/C(=O)OCC#N	3	-23	10*	0	-1	1
CC(=O)c1cc2c(cc1NC(=O)c1cccc(Br)c1)OCCO2	18	13	5.6*	0	0	-2
SMILES	MITF primary	TEAD-YAP block	GPR151 activ	FBW7 activator	GPR151 conf act	GPR119 ag
CCOc1cc(C2C(C(=O)OC)=CN(CCOC)C=C2C(=O)OC)cc([N+](=O)[O-])c1O	6	4	6.0*	0	1	-1
CCC(C)C(NS(=O)(=O)c1ccc(NC(C)=O)cc1)C(=O)O (centres undefined)	-3	2	0	0	/	/
CCOC(=O)c1ccc2c(c1)C(=O)N(c1ccc([N+](=O)[O-])cc1)C2=O	-4	-2	0	0	/	/
Cc1cc(C(=O)COc2ncnc3sccc23)c(C)n1CC1COc2ccccc2O1 (centres undefined)	14	5	-1	0	/	/
O=C(CN(c1ccc([N+](=O)[O-])cc1)S(=O)(=O)c1ccccc1)N1CCN(c2ccccc2)CC1	-5	-12	0	0	/	/
CCCCNc1nc2ccccc2c2nc(-c3cccnc3)nn12	6	4	1	0	/	/
O=C(c1ccc2c(c1)OCO2)N1CCCCCC1	16	-1	1	0	/	/
COc1ccc(C2CC(c3cccs3)=NN2C(=O)CSc2nnc(CNC(=O)c3cccc(OC)c3)n2-c2ccccc2)cc1 (centres undefined)	-9	2	5.8*	0	1	1
COc1ccc(-n2nc3cc(C)c(NC(=O)c4cccs4)cc3n2)cc1	-8	-52	5.1*	0	0	10
CC(C)(C)NC(=O)NC(=O)COC(=O)Cn1cnc2ccccc2c1=O	4	2	6.8*	0	0	2
Cc1cc(-c2ccc(S(=O)(=O)Nc3ncccc3C)cc2)on1	-16	-7	0	0	/	/
CCOc1cccc2sc(N(CCN3CCOCC3)C(=O)c3ccc(C)cc3C)nc12	4	5	-1	0	/	/
O=c1cc(CSc2nc(Nc3ccc4c(c3)OCO4)c3ccccc3n2)nc2ccccn12	3	-8	0	0	/	/
CCOC(=O)C(C(=O)NCc1ccccc1)C1CCCCC1 (centres undefined)	-14	-4	5.9*	0	-1	-1
CC(=O)OCN1CCN(COC(C)=O)C1=O	8	7	0	0	/	/
O=C1C(c2ccc(F)cc2)N(C2CCCC2)C(=O)CN1C1CCCCC1 (centres undefined)	-5	-6	0	0	/	/
Cc1cccc(Oc2ccc(NC(=O)c3ccccc3C(=O)O)cc2)c1C	0	5	2	0	/	/
CCOC(=O)N1CCc2c(sc(NC(=O)c3ccc(Br)s3)c2C#N)C1	9	3	9.1*	0	0	5
CCCOc1ccc(NC(=O)CC2C(=O)N(c3ccc(Cl)cc3)C(=S)N2Cc2cccnc2)cc1 (centres undefined)	10	-3	0	0	/	/
Cc1c(-c2ccccc2)sc2nc[nH]c(=O)c12	7	-15	12*	0	0	-8
NC(=O)CN1CCCC1=Nc1ccccc1	-4	0	-1	0	/	/
COc1ccc(OC/C(O)=C(\C#N)c2nc3ccccc3[nH]2)cc1	7	0	1	-1	/	/
COc1ccc(S(=O)(=O)N2CCN(Cc3ccc(OC)cc3OC)CC2)cc1	38	5	0	0	/	/
CC(C)(C)C1CCC(OC(=O)CCC(=O)N2CCCCC2)CC1 (centres undefined)	-9	-44	11*	0	0	4
Cc1cnc(Cl)nc1NCc1ccccc1	5	-10	5.6*	0	0	3
COc1ccc(OC)c(C=C2C(=O)OC(C)(c3ccccc3)OC2=O)c1 (centres undefined)	22	-8	1	0	/	/
O=C(CSCC(=O)N1CCCCC1)Nc1nc(-c2ccc(Cl)s2)cs1	1	-24	6.1*	0	0	7
